RGS16-Gao: regulators of human RGS16-Galphao interaction; 220,000 compounds, 0.38% hits; binding response (% of control), % at 10 µM; bead-based flow cytometry RGS16-Galphao binding, fluorescence; actives lie on both sides; AID 1441; O15492+P09471;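 further: Galphao activated by GDP with aluminum fluoride before binding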
RGS4-Gao reg: modulates binding of RGS4 to human Galphao; P09471; Multiplexed bead flow cytometry; actives lie on both sides; binding response (% of control), % at 10 µM; 220,000 compounds, 0.33% hits; in the data active means binding response below about 49% or above about 150%; inactive means in between;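 further: fluorescent Galphao activated with aluminum fluoride binding bead-coupled RGS4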
Target sequence (P09471 whole entry, looked up): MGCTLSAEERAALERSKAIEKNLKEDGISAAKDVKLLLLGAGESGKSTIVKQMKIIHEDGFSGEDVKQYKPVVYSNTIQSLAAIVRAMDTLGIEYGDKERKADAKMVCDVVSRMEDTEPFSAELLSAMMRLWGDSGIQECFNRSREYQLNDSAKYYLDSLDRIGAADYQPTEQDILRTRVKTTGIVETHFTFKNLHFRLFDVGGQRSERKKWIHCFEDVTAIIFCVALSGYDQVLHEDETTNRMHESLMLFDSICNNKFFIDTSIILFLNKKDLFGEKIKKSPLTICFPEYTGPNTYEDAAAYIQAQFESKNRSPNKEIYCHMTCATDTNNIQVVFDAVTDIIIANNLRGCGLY
Avidin fluor: avidin bead compound fluorescence profile; Avidin beads, compound fluorescence 488/530 nm, flow cytometry; active compounds read high; fluorescence (KMESF) at 10 µM; 220,000 compounds, 0.38% hits; in the data active means fluorescence above about 47
RGS8-Gao reg: modulates binding of RGS8 to human Galphao. P09471. multiplexed bead flow cytometry; actives lie on both sides. response (percent of control binding), % at 10 µM. 220,000 compounds, 0.34% hits; in the data active means response below about 60% or above about 140%; inactive means in between;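 further: Galphao activated as the GDP aluminium fluoride complex binding bead-coupled RGS8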
RGS7-Gao: regulators of human RGS7-Galphao interaction; P09471; Multiplexed bead flow cytometry, RGS7-Galphao binding; actives lie on both sides; binding response (% of control), % at 10 µM; 220,000 compounds, 0.35% hits; in the data active means binding response below about 49% or above about 150%; inconclusive means no clear call, values can overlap the other calls; inactive means in between;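 further: fluorescent Galphao held in activated GDP-AlF4 state binding bead-coupled RGS7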
GSH bead fluor: GSH bead compound fluorescence profile | 190,000 compounds, 0.25% hits | GSH beads flow cytometry, compound fluorescence 488/530 nm; active compounds read high | AID 1776 | fluorescence (KMESF) at 10 µM; in the data active means fluorescence above about 89;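 further: glutathione beads carrying GST-tagged Bcl family fusion proteins plus one bare bead set; values are compound well signal with DMSO vehicle wells as background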
RGS4-Gao HTS: regulators of human RGS4-Galphao interaction; shares compounds with RGS16-Gao; multiplexed bead flow cytometry, RGS–Galpha-o binding; RGS4–Galpha-o binding response, % at 10 µM; 1,600 compounds, 99% hits; AID 1504;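 further: fluorescently labeled Galpha-o bound to GDP with aluminium fluoride binding biotinylated RGS beads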
Target sequence (P09471 whole entry, looked up): as above
Target sequence (P49798 whole entry, looked up): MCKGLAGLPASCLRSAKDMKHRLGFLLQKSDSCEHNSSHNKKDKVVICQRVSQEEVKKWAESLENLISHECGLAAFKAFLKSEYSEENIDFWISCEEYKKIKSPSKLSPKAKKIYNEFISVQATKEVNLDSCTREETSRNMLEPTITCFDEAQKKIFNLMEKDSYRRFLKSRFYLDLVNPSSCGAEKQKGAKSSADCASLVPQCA
Avidin counter: biotin-avidin bead binding disruption counter-screen | streptavidin beads, fluorescein-biotin binding, flow cytometry | inhibition, % at 10 µM | shares compounds with RGS16-Gao | AID 1783 | 1,700 tested, under 10 active;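 active means inhibition above 50%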;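 further: median green fluorescence of gated singlet beads compared with DMSO control wells; 0% = DMSO wells and 100% = complete loss of bead fluorescence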
RGS8-Gao confirm: confirmation of regulators of human RGS8-Galphao interaction; AID 1836; shares compounds with RGS16-Gao; bead-based flow cytometry RGS8-Galphao binding, fluorescence; actives lie on both sides; 1,700 compounds, 3% hits; binding response (% of control), % at 10 µM; in the data active means binding response below about 72% or above about 130%; inactive means in between;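 further: Galphao activated as GDP AlF4 complex before binding bead RGS8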
RGS7-Gao confirm: RGS7-Galphao interaction regulation, single point confirmation; shares compounds with RGS16-Gao; bead-based flow cytometry RGS7-Galphao binding; actives lie on both sides; response (percent of control binding), % at 10 µM; 1,700 compounds, 7.8% hits; AID 1837; in the data active means response below about 75% or above about 130%; inactive means in between;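 further: fluorescent Galphao activated with GDP and aluminum fluoride binding bead-coupled RGS7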
RGS16-Gao single: confirmation of regulators of human RGS16-Galphao interaction | AID 1838 | response (% of control binding), % at 10 µM | bead-based flow cytometry, RGS16-Galphao binding; actives lie on both sides | shares compounds with RGS16-Gao | 1,700 compounds, 4% hits; in the data active means response below about 74% or above about 130%; inactive means in between;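 further: Galphao activated as the GDP aluminium fluoride complex binding bead-coupled RGS16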
RGS4-Gao single: confirmation of regulators of human RGS4-Galphao interaction; shares compounds with RGS16-Gao; RGS4-Galphao binding, multiplexed bead flow cytometry; actives lie on both sides; binding response (% of control), % at 10 µM; 1,700 compounds, 4% hits; AID 1840; in the data active means binding response below about 74% or above about 130%; inactive means in between
RGS19-Gao conf: confirmation of regulators of human RGS19-Galphao interaction | shares compounds with RGS16-Gao | bead-based flow cytometry RGS19-Galphao binding; actives lie on both sides | response (percent of control binding), % at 10 µM | 1,700 compounds, 5% hits | AID 1841; in the data active means response below about 50% or above about 160%; inactive means in between;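 further: 100% = no compound control and 0% = blank background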
Active calls of the source: *; i = inactive; ? = inconclusive; / = no result shown; [ ] = remark or other dose. In the library only some 1.2% were active in any assay of this set; here they are far more common. Unless noted, how the calls were made is not given here.

SMILES | RGS16-Gao | RGS4-Gao reg | Avidin fluor | RGS8-Gao reg | RGS7-Gao | GSH bead fluor | RGS4-Gao HTS | Avidin counter | RGS8-Gao confirm | RGS7-Gao confirm | RGS16-Gao single | RGS4-Gao single | RGS19-Gao conf
C#CCNC(=O)C1=C[C@@H](C2CC2)[C@H](CCCO)[C@@H](OCC)O1 | 0.9* | 4.8* | -1 | 8.9* | -5.5* | 19 | / | -2 | 103 | 104 | 100 | 103 | 94
Nc1ccc(-c2ccc(N)cc2C(F)(F)F)c(C(F)(F)F)c1 | 110 | 118 | 123* | 101 | 204*[activator] | 24 | 118* | -2 | 101 | 101 | 97 | 97 | 105
Fc1ccc(-c2cc(C(F)(F)C(F)F)[nH]n2)cc1 | 164 | 168*[activator] | 79* | 111 | ? | / | / | 2 | 104 | 106 | 106 | 107 | 97
Cn1ccnc1Sc1ccc(C(N)=O)cc1[N+](=O)[O-] | 101 | 100 | 11 | 101 | ? | 14 | / | / | / | / | / | / | /
CCN1CCCC1CNC(=O)C(=O)Nc1ccccc1OC (configuration not stated) | 108 | 101 | 62* | 104 | 153*[activator] | 13 | 101* | / | / | / | / | / | /
Cn1c2ccccc2c2c(C(=O)N3CCN(c4ccccn4)CC3)cn(C3CCCC3)c(=O)c21 | 107 | 103 | 9 | 102 | 103 | 13 | / | / | / | / | / | / | /
CC1CCC(NC(=O)CN(C)S(=O)(=O)c2cccc3cccnc23)CC1 (configuration not stated) | 19* | 26* | 1 | 33* | ? | / | / | 1 | 101 | 101 | 99 | 100 | 105
O=C(CSc1nc2ccccc2c(=O)n1-c1ccccc1)NCc1ccc2c(c1)OCO2 | 99 | 102 | 22 | 97 | 103 | 12 | / | / | / | / | / | / | /
O=C(COc1nncc2ccccc12)NCC(F)(F)F | 74 | 98 | 15 | 95 | 96 | 13 | / | / | / | / | / | / | /
CC(C)(CO)NC(=S)NCc1ccco1 | 103 | 101 | 3 | 99 | ? | / | / | / | / | / | / | / | /
OC1CCN(c2ncnc3c2nnn3Cc2c(F)cccc2Cl)CC1 | / | 131 | / | 118 | 152*[activator] | 46 | 131* | 0 | 81 | 70* | 78 | 79 | 77
COc1cccc(N2CCN(CC(=O)c3c(C)[nH]c4ccccc34)CC2)c1 | 15* | 22* | -1 | 15* | 17* | 34 | / | -1 | 101 | 100 | 103 | 99 | 108
OC(COc1ccc(-c2ccccc2)cc1)CN1CCOCC1 (configuration not stated) | 102 | 104 | 13 | 101 | 104 | 28 | / | / | / | / | / | / | /
Cc1c(O)c2c3c(cccc3c1O)C(=O)N(c1ccccc1)C2=O | 120 | 164*[activator] | 2 | 143*[activator] | 161*[activator] | 13 | / | -1 | 95 | 92 | 93 | 93 | 92
CCn1c2ccccc2c2cc(NC(=O)CSc3nnnn3-c3ccccc3)ccc21 | / | / | / | / | / | 46 | / | -3 | 102 | 100 | 100 | 99 | 86
COc1ccc(/C=C\C(=O)NCc2ccc3c(c2)cc(C)n3C)cc1OC | 23* | 79 | 4 | 71 | 79 | 15 | 79* | / | / | / | / | / | /
O=C(O)CCCC(=O)Nc1cccc2cccnc12 | 71 | 107 | 89* | 88 | 151*[activator] | 20 | 107* | 1 | 96 | 95 | 99 | 98 | 93
COc1ccc(CNC(=O)CN(CC2CCCO2)C(=O)CNS(=O)(=O)c2ccc(C)cc2)cc1 (configuration not stated) | 103 | 95 | 15 | 99 | 99 | 13 | / | / | / | / | / | / | /
COc1cc(-c2[nH]ncc2CN2CCN(c3cccc(C)n3)CC2)cc(OC)c1OC | 101 | 99 | 4 | 101 | ? | / | / | / | / | / | / | / | /
CC1CCN(CCCNC(=O)c2ccc3c(Cl)c4c(nc3c2)CCCC4)CC1 | 110 | 109 | 8 | 106 | ? | / | / | / | / | / | / | / | /
O=C(Nc1ccc(Cl)c(Cl)c1)OCCNC(=O)c1ccncc1 | 104 | 96 | 11 | 81 | ? | 11 | / | 0 | 103 | 106 | 105 | 104 | 92
Cc1cc(C(=O)Nc2nc3c(C)cccc3s2)c(C)o1 | 17* | 72 | 9 | 68 | 79 | 16 | 72* | -1 | 101 | 102 | 102 | 104 | 96
COc1ccc(-c2noc(CCC(=O)O)n2)cc1 | 94 | 95 | 11 | 96 | 95 | 23 | / | / | / | / | / | / | /
CC(CNCC1CCCO1)COc1cccc2ccccc12 (configuration not stated) | i | 117 | 3 | 176*[activator] | 127 | 30 | 117* | 3 | 103 | 99 | 107 | 101 | 112
CC(C)N1CCN(Cc2cccn2-c2nccs2)CC1CCO (configuration not stated) | 106 | 115 | 56* | 102 | 192*[activator] | 11 | 115* | 2 | 102 | 101 | 106 | 100 | 114
SMILES | RGS16-Gao | RGS4-Gao reg | Avidin fluor | RGS8-Gao reg | RGS7-Gao | GSH bead fluor | RGS4-Gao HTS | Avidin counter | RGS8-Gao confirm | RGS7-Gao confirm | RGS16-Gao single | RGS4-Gao single | RGS19-Gao conf
COc1ccccc1NCCC(=O)OCC(=O)NCc1ccco1 | 107 | 96 | 5 | 103 | 90 | 9 | / | / | / | / | / | / | /
Cn1cnnc1SCC(=O)Nc1c(F)cc(F)cc1Br | / | / | / | / | / | 41 | / | 1 | 102 | 97 | 101 | 101 | 96
COCC(=O)N(Cc1cc2ccc(C)cc2[nH]c1=O)c1ccc(OC)cc1 | -28* | 86 | 8 | 78 | 87 | 7 | 86* | 0 | 104 | 100 | 102 | 99 | 103
O=C(CCn1c(=S)oc2ccccc21)Nc1cccc(O)c1 | 12* | 22* | 0 | 15* | 9.9* | 16 | / | 0 | 99 | 102 | 97 | 99 | 104
OCCC1CN(Cc2ccc(Oc3ncccn3)cc2)CCN1C1CCCCC1 (configuration not stated) | 88 | 147 | 159* | 48* | ? | / | 147* | -1 | 102 | 100 | 102 | 100 | 97
COc1ccc(C2C(C#N)=C(N)Oc3cc(C)[nH]c(=O)c32)cc1OC (configuration not stated) | 100 | 99 | 4 | 101 | ? | / | / | / | / | / | / | / | /
